Laboratory results published in PubChem BioAssay (NCATS).
Records with an inconclusive call do not appear. Entries that show only a call come without a potency. Activity calls are given as the source filed them. Calls come from the whole dose curve; as a rule, active = well fitted curve in the direction sought with a large enough effect; inconclusive = small, poorly fitted or top-dose-only effect, or another doubt; inactive = no such curve, though single readings can be large; an effect the other way counts as inactive or inconclusive. Numbered stars: 1 amine (or outer) side, 2 acyl side, 3 side chain; on linkers, the order of the positions; unused ones are H or OH. Bridge positions count the residues as written; N and C are the ends. Square brackets hold non-standard residues; d marks the D form. Peptide text beside a SMILES is read from it. I, II: the chains in the order shown. Actinocin(9to1) = Cc1c2oc3c(C)ccc(C(=O)[*:1])c3nc-2c(C(=O)[*:2])c(N)c1=O; NMeV = CN[C@H](C(=O)O)C(C)C; Sar = CNCC(=O)O

Columns and labels:
[1] = qHTS of pediatric cancer cell lines to identify multiple opportunities for drug repurposing: Primary screen for Rh30 cells (AID 1347107); note: series mostly up to about 46 µM; nearly all actives have a fitted effect of over 75% in size
In short: (§1)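 Cells (500-1,000/well) rested 5 h, then received compounds for 48 h; metabolically active cells were measured by CellTiter-Glo luminescence. Final concentrations spanned up to 46 µM (MIPE, 11-point) or 0.59 nM-46 µM (NPC, 8-point) in primary screens, 11-point in follow-ups.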

[2] = qHTS of pediatric cancer cell lines to identify multiple opportunities for drug repurposing: Confirmatory screen for A673 cells (AID 1347110);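 note: potency is the fitted concentration of half-maximal effect; cells exposed to compound for 48 h before the viability read; nearly all actives have a fitted effect of over 65% in size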
In short: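 A673 cells at 500-1,000 cells/well were dosed 5 h after plating, in dilution series up to 46 uM final; primary runs used 8 or 11 points and confirmatory runs used 11 points. Viability was read by CellTiter-Glo luminescence after 48 h, against DMSO and 2.3 uM bortezomib controls.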

[3] = qHTS of pediatric cancer cell lines to identify multiple opportunities for drug repurposing: Confirmatory screen for SK-N-MC cells (AID 1347111);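 note: potency is the fitted concentration of half-maximal effect; cells exposed to compound for 48 h before the readout; nearly all actives have a fitted effect of over 70% in size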
In short: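 Seed 500-1,000 cells/well; rest 5 h at 37 degrees C. Pin-transfer compounds, 11-point titration. Incubate 48 h. Add CellTiter-Glo, 15 min RT, read luminescence.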

[4] = qHTS of pediatric cancer cell lines to identify multiple opportunities for drug repurposing: Confirmatory screen for BT-12 cells (AID 1347112);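 note: potency is the fitted concentration of half-maximal effect; viability read after 48 h of compound exposure; nearly all actives have a fitted effect of over 55% in size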
In short: as §1

[5] = qHTS of pediatric cancer cell lines to identify multiple opportunities for drug repurposing: Confirmatory screen for LAN-5 cells (AID 1347113); note: potency is the fitted concentration of half-maximal effect; nearly all actives have a fitted effect of over 65% in size
In short: as §1

[6] = qHTS of pediatric cancer cell lines to identify multiple opportunities for drug repurposing: Confirmatory screen for DAOY cells (AID 1347114); note: potency is the fitted concentration of half-maximal effect; nearly all actives have a fitted effect of over 65% in size
In short: (§2)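 Viability measured as metabolically active cells via CellTiter-Glo luminescence following 48 hours of compound exposure, 11-point dilutions in confirmatory testing. 500-1,000 cells/well plated 5 hours before dosing; controls were DMSO and 2.3 µM bortezomib.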

[7] = qHTS of pediatric cancer cell lines to identify multiple opportunities for drug repurposing: Confirmatory screen for NB-EBc1 cells (AID 1347115);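 note: cells exposed to compound for 48 h before the viability read; nearly all actives have a fitted effect of over 45% in size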
In short: as §1

[8] = qHTS of pediatric cancer cell lines to identify multiple opportunities for drug repurposing: Confirmatory screen for SJ-GBM2 cells (AID 1347116); note: potency is the fitted concentration of half-maximal effect; nearly all actives have a fitted effect of over 60% in size
In short: as §2

[9] = qHTS of pediatric cancer cell lines to identify multiple opportunities for drug repurposing: Confirmatory screen for BT-37 cells (AID 1347117); note: potency is the fitted concentration of half-maximal effect; nearly all actives have a fitted effect of over 55% in size
In short: as §1

[10] = qHTS of pediatric cancer cell lines to identify multiple opportunities for drug repurposing: Confirmatory screen for TC32 cells (AID 1347118);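 note: potency is the fitted concentration of half-maximal effect; cells exposed to compound for 48 h before the read; nearly all actives have a fitted effect of over 65% in size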
In short: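 TC32 cells, 500-1,000/well in growth medium, compound-treated 48 h at 37 °C; viability from CellTiter-Glo luminescence. Primary screen: MIPE 11-point (0.78 nM–46 µM final), NPC 8-point (0.59 nM–46 µM final); confirmatory at 11-point dilutions.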

[11] = qHTS of pediatric cancer cell lines to identify multiple opportunities for drug repurposing: Confirmatory screen for MG 63 (6-TG R) cells (AID 1347119); note: potency is the fitted concentration of half-maximal effect; nearly all actives have a fitted effect of over 55% in size
In short: as §1

[12] = qHTS of pediatric cancer cell lines to identify multiple opportunities for drug repurposing: Confirmatory screen for Rh41 cells (AID 1347123);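 note: potency is the fitted concentration of half-maximal effect; 48 h compound exposure; nearly all actives have a fitted effect of over 60% in size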
In short: as §1

[13] = qHTS of pediatric cancer cell lines to identify multiple opportunities for drug repurposing: Confirmatory screen for Rh30 cells (AID 1347126); note: nearly all actives have a fitted effect of over 55% in size
In short: as §1

[14] = qHTS of pediatric cancer cell lines to identify multiple opportunities for drug repurposing: Confirmatory screen for OHS-50 cells (AID 1347128)
In short: as §1

[15] = test system: Zika virus NS2B-NS3 protease (unlinked); experiment: Optimization of GU AMC qHTS for Zika virus inhibitors: Unlinked NS2B-NS3 protease assay (AID 1347151); note: potency is the fitted concentration of half-maximal effect; nearly all actives have a fitted effect of over 80% in size
In short: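 Noncovalent NS2B hydrophilic domain–NS3 protease complex (25 nM final) in 10 mM Tris-HCl pH 8.0, 0.01% Tween 20; AMC substrate, room temperature 15 min (~20% conversion); fluorescence change normalized, 4-parameter Hill fit.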

[16] = qHTS of pediatric cancer cell lines to identify multiple opportunities for drug repurposing: Primary screen for Rh41 cells (AID 1347108);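 note: series mostly up to about 46 µM; luminescence drop marks cytotoxic hits; nearly all actives have a fitted effect of over 70% in size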
In short: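 Primary screen of approved and investigational compounds on cells in growth media at 37 degrees C, 5% CO2. MIPE set at 11-point and NPC set at 8-point dilutions; viability scored by ATP-based luminescence at 48 hours.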

Furin (Homo sapiens) = Furin (Homo sapiens) (UniProt P09958); experiment: Furin counterscreen qHTS for Zika virus inhibitors (AID 1347149);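 note: purified recombinant full-length human furin enzyme at 5 nM; fluorescence gain from furin cutting a BOC-RVRR-AMC peptide substrate over 15 min; top concentration of the series differs between compounds; nearly all actives have a fitted effect of over 70% in size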
Chain of Furin (Homo sapiens) (P09958 whole entry, looked up): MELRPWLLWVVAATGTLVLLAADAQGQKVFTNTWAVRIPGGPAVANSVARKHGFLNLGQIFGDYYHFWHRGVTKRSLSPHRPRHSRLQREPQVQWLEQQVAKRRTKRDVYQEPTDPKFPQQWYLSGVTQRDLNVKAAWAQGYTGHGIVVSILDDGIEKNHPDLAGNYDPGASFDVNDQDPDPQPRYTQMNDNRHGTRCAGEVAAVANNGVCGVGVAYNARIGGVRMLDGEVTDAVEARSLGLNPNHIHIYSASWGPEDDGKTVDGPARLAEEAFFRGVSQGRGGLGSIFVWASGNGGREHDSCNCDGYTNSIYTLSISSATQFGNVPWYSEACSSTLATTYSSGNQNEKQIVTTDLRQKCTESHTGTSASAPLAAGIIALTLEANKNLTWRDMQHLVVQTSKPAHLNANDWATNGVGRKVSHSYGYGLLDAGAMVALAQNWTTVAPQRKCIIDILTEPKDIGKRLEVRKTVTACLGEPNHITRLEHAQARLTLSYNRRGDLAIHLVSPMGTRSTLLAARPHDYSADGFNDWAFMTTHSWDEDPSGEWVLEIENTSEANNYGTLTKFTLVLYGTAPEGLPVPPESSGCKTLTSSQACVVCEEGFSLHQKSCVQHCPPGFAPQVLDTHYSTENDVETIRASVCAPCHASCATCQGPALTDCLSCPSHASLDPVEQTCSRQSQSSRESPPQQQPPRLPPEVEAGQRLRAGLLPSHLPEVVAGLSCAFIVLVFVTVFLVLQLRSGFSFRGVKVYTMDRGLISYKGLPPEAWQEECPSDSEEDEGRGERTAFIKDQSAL
In short: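 Counterscreen measures cleavage of 2 microM BOC-RVRR-AMC, below its ~15 microM Km, by 5 nM full-length human furin at pH 7.0 after a 15-min compound preincubation. Inhibition derives from the 15-min fluorescence increase at 37C.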

SMILES: Cc1c2oc3c(C)ccc(C(=O)N[C@@H]4C(=O)N[C@H](C(C)C)C(=O)N5CCC[C@H]5C(=O)N(C)CC(=O)N(C)[C@@H](C(C)C)C(=O)O[C@@H]4C)c3nc-2c(C(=O)N[C@@H]2C(=O)N[C@H](C(C)C)C(=O)N3CCC[C@H]3C(=O)N(C)CC(=O)N(C)[C@@H](C(C)C)C(=O)O[C@@H]2C)c(N)c1=O (I: T[dV]P[Sar][NMeV] / II: T[dV]P[Sar][NMeV]; ester I:1-I:C, II:1-II:C; linker I:N-II:N via Actinocin(9to1))
- Potency [1]: inactive
- Potency [2]: 13.1 nM (active)
- Potency [3]: 5.2 nM (active)
- Potency [4]: 20.8 nM (active)
- Potency [5]: 2.3 nM (active)
- Potency [6]: 26.1 nM (active)
- Potency [7]: inactive
- Potency [8]: 26.1 nM (active)
- Potency [9]: 2.3 nM (active)
- Potency [10]: 9.3 nM (active)
- Potency [11]: 32.9 nM (active)
- Potency [12]: 14.7 nM (active)
- Potency [13]: inactive
- Potency [14]: 29.3 nM (active)
- Potency [15]: 27100 nM (active)

SMILES: CCN1CCCC1=O
- Potency [16]: inactive

SMILES: CCC(=O)c1c(O)cc(O)cc1O
- Potency [16]: inactive

SMILES: CN1[C@@H]2CC[C@H]1CC(OC(=O)c1c[nH]c3ccccc13)C2 (stereo partly specified)
- Potency [16]: inactive

SMILES: CC[N+](CC)(CCNC(=O)C(=O)NCC[N+](CC)(CC)Cc1ccccc1Cl)Cc1ccccc1Cl
- Potency [16]: inactive

SMILES: Oc1cc(O)c2c(c1)O[C@H](c1ccc(O)c(O)c1)[C@H](O)C2
- Potency [16]: inactive

SMILES: CCCCCCCCCCCCCCNCCO
- Potency [16]: inactive

SMILES: C=CCc1ccc(O)c(OC)c1
- Potency [16]: inactive

SMILES: CCOC(=O)/C=C(C)/C=C/C=C(C)/C=C/c1c(C)cc(OC)c(C)c1C
- Potency [16]: inactive

SMILES: Oc1c(Cl)cc(Cl)cc1Sc1cc(Cl)cc(Cl)c1O
- Potency [1]: inactive
- Potency [16]: inactive
- Potency (Furin (Homo sapiens)): inactive
